Compound activity deposited in PubChem by The Scripps Research Institute Molecular Screening Center.
Compounds with a hit are over-represented: about 1.7% of the library has one in this group of screens.
LYPLA1 counter – counter-screen for PME1 inhibitors: inhibitors of human LYPLA1 | O75608 | recombinant LYPLA1, FP-Rh probe fluorescence polarization | inhibition, % at 5.9 µM | 0.16% of 320,000 active | AID 2174;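 active means inhibition above the mean of all tested compounds plus 3 SD, set per campaign, cut at about 14% in these data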;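 further: inhibitors block serine hydrolase probe labeling of LYPLA1 so polarization falls; 0% = enzyme with DMSO and 100% = wells lacking LYPLA1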
ZTA counter – counter-screen for EBNA-1 inhibitors: inhibitors of Epstein-Barr virus ZTA; inhibition, % at 11 µM; ZTA-DNA binding, fluorescence polarization; 0.15% of 320,000 active; P03206; in the data active means inhibition above about 33%
LYPLA2 counter – LYPLA2 (human) inhibition in PME1 counter-screen | O95372 | inhibition, % at 5.9 µM | AID 2177 | recombinant LYPLA2, FP-Rh probe fluorescence polarization | 0.38% of 320,000 active;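 active means inhibition above the screen-wide mean plus 3 SD, limit set per campaign, cut at about 26% in these data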;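 further: 0% = LYPLA2 with DMSO and 100% = wells lacking LYPLA2 enzyme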
Target sequence (O95372 whole entry, looked up): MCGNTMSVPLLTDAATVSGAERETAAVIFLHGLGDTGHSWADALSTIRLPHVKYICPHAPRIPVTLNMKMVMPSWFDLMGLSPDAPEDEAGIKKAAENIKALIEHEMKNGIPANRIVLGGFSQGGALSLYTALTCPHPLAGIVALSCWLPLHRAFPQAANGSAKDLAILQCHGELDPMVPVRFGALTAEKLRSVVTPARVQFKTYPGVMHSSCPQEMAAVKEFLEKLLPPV
PAD4 inh – blocks human protein arginine deiminase 4 | Q9UM07 | recombinant PAD4, RCA probe fluorescence polarization | inhibition, % at 6.36 µM | 0.41% of 330,000 active | AID 485272;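 active means percent inhibition above a cutoff equal to the mean of all tested compounds plus 3 SD, cut at about 15% in these data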;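 further: 0% = PAD4 with RCA probe and DMSO and 100% = probe without PAD4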
EBNA-1 inh – blocks EBNA-1 binding to DNA; EBNA-1 DNA binding, fluorescence polarization; inhibition, % at 14.8 µM; 0.34% of 300,000 active; AID 1950; in the data active means inhibition above about 28%
GSTO1 counter – counter-screen for RBBP9 inhibitors: inhibitors of human GSTO1 | 1.1% of 300,000 active | recombinant GSTO1, activity-based probe fluorescence polarization | inhibition, % at 5.96 µM | P78417;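 active means inhibition above the campaign mean inhibition plus 3 SD, cut at about 35% in these data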;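 further: 0% = GSTO1-1 with DMSO and 100% = wells lacking GSTO1-1 enzyme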
Target sequence (P78417 whole entry, looked up): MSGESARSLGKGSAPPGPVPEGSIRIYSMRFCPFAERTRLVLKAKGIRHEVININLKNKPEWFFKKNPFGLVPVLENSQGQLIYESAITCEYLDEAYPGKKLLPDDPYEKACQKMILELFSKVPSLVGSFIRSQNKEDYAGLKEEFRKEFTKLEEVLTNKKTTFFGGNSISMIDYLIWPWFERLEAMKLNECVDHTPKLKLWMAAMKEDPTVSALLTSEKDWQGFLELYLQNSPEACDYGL
An asterisk follows results filed as active; . = no result shown.

SMILES | LYPLA1 counter | ZTA counter | LYPLA2 counter | PAD4 inh | EBNA-1 inh | GSTO1 counter
Cc1ccc(OC(=O)c2cccc(S(=O)(=O)N3CCN(C)CC3)c2)c(Br)c1 | -1.5 | -8.5 | -0.1 | 4.5 | 3.5 | 2.8
OCC1(Cc2ccc(Cl)cc2)CCN(Cc2ccc(Oc3ncccn3)cc2)CC1 | 1.9 | -12.3 | 2.5 | -7.6 | -11.1 | 9.9
O=C(NNC(=O)c1ccccc1F)c1cccc(-n2cccc2)c1 | -1.9 | 3.2 | -4.5 | -1.2 | 4.7 | 36.3*
COc1ccc(OC)c(N2C(=O)[C@@H]3C(c4ccccc4Cl)=NO[C@@H]3C2=O)c1 | -3.2 | -3.5 | -2.7 | -9.6 | 9.0 | 36.9*
Cc1ccc(OC(C)C(=O)N=Nc2c(O)[nH]c3ccc([N+](=O)[O-])cc23)cc1 (stereo not drawn) | 0.3 | -13.0 | 3.8 | -3.6 | -8.1 | 36.1*
Cc1ccc(CNC(=O)c2ccccc2NC(=O)CSc2nnnn2C)cc1 | 2.7 | -8.6 | -1.2 | -2.5 | -4.6 | 37.0*
Cc1ccc(Nc2nc3ccccc3n3nnnc23)cc1 | -6.9 | -1.6 | -6.4 | -5.6 | 34.2* | 3.7
CCOC(=O)C1(Cc2ccc(OC)cc2)CCN(C(=O)[C@@H]2CCCN2C(C)=O)CC1 | 4.1 | -8.3 | 5.8 | -2.7 | -20.8 | 4.9
CC(=O)Oc1cc(O)c2c(=O)c(OC(C)=O)c(-c3ccc(OC(C)=O)c(OC(C)=O)c3)oc2c1 | -13.0 | 1.2 | -13.5 | -8.9 | -0.7 | 60.3*
COCC(C)NC(=O)NC1(C(F)(F)F)Oc2ccc(Cl)cc2O1 (stereo not drawn) | -6.3 | -23.4 | -2.0 | 0.8 | -9.0 | 36.5*
C#CCn1c(=NC(=O)c2sc3ccccc3c2Cl)sc2cc(S(N)(=O)=O)ccc21 | -33.9 | 4.3 | -63.7 | -13.1 | 35.1* | -33.7
O=C(OCn1ncc(Br)c(Br)c1=O)c1ccc(F)cc1 | -3.5 | 9.1 | -8.5 | 25.7* | 0.1 | 36.1*
Cc1ccc(NC2=C/C(=N/S(=O)(=O)c3cccs3)c3ccccc3C2=O)cc1 | -1.0 | -12.6 | -2.7 | 11.0 | -19.2 | 64.6*
O=C(c1ccccc1)N1CCOC12CCN(c1ncc(C(F)(F)F)cc1Cl)CC2 | 2.3 | 5.0 | 7.7 | -2.1 | 5.5 | 2.7
O=C(NC(=S)Nc1ccc(NC(=O)c2cccs2)cc1)c1cc2ccccc2o1 | -6.6 | 25.6 | -15.5 | 0.2 | 68.6* | -8.5
COc1ccc(/C=N/NC(=O)c2ccc(Br)cc2)cc1Cn1cc(Cl)cn1 | -5.3 | 7.1 | -8.2 | -4.1 | 31.6* | -1.9
Cc1nnc2c(NCCc3ccccc3)nc3ccccc3n12 | -3.0 | -4.7 | -3.8 | -0.8 | -16.3 | -7.5
Cc1ccc(OCC(=O)c2c(N)n(C)c(=O)n(C)c2=O)c([N+](=O)[O-])n1 | -3.2 | -36.6 | 10.4 | 0.9 | . | .
CCc1nnc(NC(=O)CSc2nnc(-c3cccnc3)n2C)s1 | 0.0 | -1.0 | -1.4 | -2.3 | -5.4 | -3.2
Fc1cccc(Cl)c1CNc1ccc(N2CCCC2)cc1 | -0.7 | 12.7 | 2.7 | 3.8 | 13.5 | 36.6*
Cc1cccc(Nc2nc(N)nc(CCl)n2)c1C | -0.8 | 12.5 | -4.0 | 2.6 | 8.9 | 65.0*
O=c1c2ccccc2sn1-c1ccc(S(=O)(=O)N2CCCC2)cc1 | -1.9 | -18.5 | 3.3 | 22.7* | 5.0 | 3.2
COC(=O)C1C(O)=C(C=Nc2ccccc2)C(=O)CC1(C)C (stereo not drawn) | -1.6 | -5.8 | 4.2 | -2.1 | -16.9 | 1.2
O=C(NCc1ccccc1)NC12CC3CC(CC(C3)C1)C2 | 1.4 | -30.8 | 5.2 | 5.0 | -13.1 | 35.2*
Cc1ccc(-n2nc(C)c(C(=O)O)n2)c(C)c1 | -6.6 | -5.2 | 0.5 | -1.5 | -7.9 | 1.2
COC(CN(C(=O)CCl)C(C(=O)NC1CCCCC1)c1ccccc1C)OC (stereo not drawn) | 3.0 | 6.8 | -1.1 | 2.1 | -9.5 | 79.6*
NC(=O)c1ccsc1NC(=O)COC(=O)c1cc(Cl)ccc1O | -6.4 | 1.3 | -5.8 | -5.8 | -2.9 | -0.8
C/C(=N\O)c1ccc2c3ccccc3n(C)c2c1 | -4.4 | -9.0 | 1.2 | -0.9 | 2.3 | 7.5
Nc1ncc(S(=O)(=O)c2ccc(Cl)cc2)c(N)n1 | -1.1 | 13.1 | 3.3 | 2.4 | 1.9 | 0.5
COC(=O)c1cc2c(C)nn(-c3ccccc3)c2s1 | -1.6 | -19.7 | -2.1 | 2.1 | -2.3 | -2.6
